Sampled rows, rich in hits. Any-hit rate of the full collection: about 10%.
SW480 rerep: A quantitative high throughput screen for small molecules that induce DNA re-replication in SW480 colon adenocarcinoma cells; SW480 DNA re-replication, Hoechst DNA content imaging, 48 h; Potency, µM (highest dose often 46.1 µM), for the others: at the highest dose re-replication activation, usual class: activators; 340,000 tested, 1.8% active; AID 624297, 2012; further: % of control where 0% means no effect; nearly all actives have a fitted effect of over 55% in size
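Hoechst fluorescence of nuclei (405 nm excitation, 500-530 nm emission) measured by plate-scanning imager after 48 hr compound exposure at 37 C; re-replication scored as increased number of nuclei with elevated intensity.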
KB-3-1 tox: qHTS assay for MDR1-selective chemotherapeutics: Primary screen using the parental adenocarcinoma cell KB-3-1; KB-3-1 viability, CellTiter-Glo ATP luminescence, 72 h; Potency, µM (top dose mostly 46.1 µM), hits mostly cytotoxic; 400,000 tested, 1.4% active; AID 1347075, 2019; further: on the % scale 0 is the no-effect control and ±100 the full control effect; nearly all actives have a fitted effect of over 60% in size
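Luminescent ATP read-out (CellTiter-Glo) measures survival of drug-naive KB-3-1 cells after 72 h compound exposure at 37 °C. Titration series was screened from lowest to highest concentration, with DMSO vehicle plates as background controls.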
VP16 counter: VP16 counterscreen qHTS for inhibitors of ROR gamma transcriptional activity; Potency, µM (highest dose often 53.6 µM), for the others: at the top dose activity, negative = inhibition, hits mostly inhibitors; 310,000 tested, 3.5% active; Drosophila S2 Gal4-VP16 UAS-luciferase, luminescence, 20 h;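 further: Gal4-VP16 expression switched on by copper sulfate through the metallothionein promoter; on the % scale 0 is the no-effect control and ±100 the full control effect; nearly all actives have a fitted effect of over 50% in size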
KB-V1 cytotox: qHTS assay for MDR1-selective chemotherapeutics: Primary screen using the drug-selected MDR subline cells KB-V1 | KB-V1 MDR cells viability, CellTiter-Glo, 72 h | AID 1347076, 2019 | 400,000 tested, 3.4% active | Potency, µM (titrated, usually from 46.1 µM), most hits filed as cytotoxic; further: on the % scale 0 is the no-effect control and ±100 the full control effect; nearly all actives have a fitted effect of over 60% in size
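Potencies derive from concentration-effect curves fitted to normalized luminescence (CellTiter-Glo) of KB-V1 cells treated for 72 h at 37 degrees C in phenol-red-free DMEM containing 10% FBS.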
MCF10A rerep: A quantitative high throughput screen for small molecules that induce DNA re-replication in MCF 10a normal breast cells; Potency, µM (doses to about 46.1 µM), for the others: at the highest dose activity, positive = re-replication, most hits filed as activators; 350,000 tested, 2.9% active; MCF 10A DNA re-replication, Hoechst nuclear intensity, 48 h; further: % of control where 0% means no effect; nearly all actives have a fitted effect of over 50% in size
RORg inh: qHTS for inhibitors of ROR gamma transcriptional activity | Nuclear receptor ROR-gamma (Mus musculus), P51450 | Drosophila S2 Gal4-RORgamma UAS-luciferase reporter, 20 h | Potency, µM (highest dose often 53.6 µM), without a hit: top-dose activity change, negative = inhibition, most hits filed as inhibitors | 310,000 tested, 5.4% active | AID 2551, 2010; further: on the % scale 0 is the no-effect control and ±100 the full control effect; nearly all actives have a fitted effect of over 60% in size
Target sequence (P51450 whole entry, looked up, the tested form may be a part): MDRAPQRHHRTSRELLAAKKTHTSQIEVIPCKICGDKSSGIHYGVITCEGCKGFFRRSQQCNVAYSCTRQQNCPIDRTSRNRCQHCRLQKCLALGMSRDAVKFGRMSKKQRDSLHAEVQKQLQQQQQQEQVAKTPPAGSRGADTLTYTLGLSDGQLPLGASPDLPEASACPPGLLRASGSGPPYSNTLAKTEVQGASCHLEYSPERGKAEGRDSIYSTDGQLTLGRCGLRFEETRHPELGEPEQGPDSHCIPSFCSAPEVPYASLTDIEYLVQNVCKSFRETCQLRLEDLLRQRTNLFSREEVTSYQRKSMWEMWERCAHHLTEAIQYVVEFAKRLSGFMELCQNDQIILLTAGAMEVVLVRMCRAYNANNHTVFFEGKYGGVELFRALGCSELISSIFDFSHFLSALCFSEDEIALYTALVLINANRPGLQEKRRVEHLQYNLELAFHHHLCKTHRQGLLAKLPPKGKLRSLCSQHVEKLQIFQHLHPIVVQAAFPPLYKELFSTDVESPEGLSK
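Compounds are pin-transferred onto Drosophila Schneider cells expressing a copper-inducible Gal4–ROR gamma transactivation domain fusion. After 1 hr, copper sulfate is added to 700 uM final; luciferase is read 20 hr later.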
* = called active by the depositor; i = inactive; u = inconclusive; x = not tested or not shown; ! = a repeat was not active; [ ] = remark or other dose. The call rests on the fitted dose curve; in most records, active means well fitted curve in the direction sought with a large enough effect; inconclusive means small, poorly fitted or top-dose-only effect, or another doubt; inactive means no such curve, though single readings can be large; an effect the other way counts as inactive or inconclusive. Potency means the concentration at half of the fitted maximal effect.

SMILES	SW480 rerep	KB-3-1 tox	VP16 counter	KB-V1 cytotox	MCF10A rerep	RORg inh
O=C(NC(=S)NC1CCCC1)c1ccccc1Br	-695.7%	i	u	i	1.7%	4.47µM*
Cc1cc(C(=O)COC(=O)Cc2n[nH]c(=O)c3ccccc23)c(C)n1-c1cccc(C(F)(F)F)c1	-1.5%	u	u	20.6µM*	17.3%	u
CCc1nc(NCCCn2ccnc2)c2oc3ccccc3c2n1	-2.8%	i	0.3%	u	11.1%	1.6%
CCN(CC)C(=O)Cn1ncc2c([nH]c3ccc(C)cc32)c1=O	x	i	x	i	x	x
Cn1c(=O)n(C)c2cc(N3CCCCC3)c(NC(=O)c3c(F)cccc3F)cc21	x	i	x	i	x	x
CC1(C(=O)NC2CCN(Cc3ccccc3)CC2)CCN1Cc1cc2ccccc2o1 (stereo not drawn)	x	i	x	i	x	x
CCCn1c(SCC(=O)Nc2ccc(S(=O)(=O)N3CCOCC3)cc2)n[nH]c1=O	x	i	x	i	x	x
CCCc1nc2cc(C)c(Br)c(C)n2c1Cc1ccsc1	x	i	x	i	x	x
O=C(Nc1nccs1)c1cc(Cl)nc2ccccc12	5.8%	u	u	i	u	17.8µM*
C(=N\Nc1ccccn1)/c1ccc(N2CCOCC2)cc1	0.9%	i	-29.5%	i	2.1%	u
CCOc1ccc(Nc2nnc(SCc3nc4ccccc4c(=O)[nH]3)s2)cc1	12.7%	i	-0.6%	i	10.3µM*	11.1%
O=c1c(-c2cccs2)nc2cnc(Oc3cccc(Cl)c3)nc2n1C1CC1	x	x	3.4%	x	x	1.8%
CCOC(=O)CC/C(=N\NC(N)=O)c1ccc(OC)c(Cl)c1	-4.2%	i	x	8.2µM*	-2.2%	x
N#CC1=C(N)N2C(=C(C#N)C1c1ccc(Br)cc1)Nc1ccccc12 (stereo not drawn)	16.4µM*	i	11.2µM*	i	2.06µM*	u
COc1ccc(Nc2nc3ccc(OC)cc3s2)cc1	-2.3%	i	-6.4%	u	u	u
Cc1ccc(S(=O)(=O)NCC(=O)NCC(=O)OCc2c(F)cccc2Cl)cc1	18.4µM*	i	-2.4%	i	8.8%	22.8%
CCc1ccc2nc(-c3cccc(C)c3)nc(SCC(=O)NCC3CCCO3)c2c1 (stereo not drawn)	-4.5%	i	-0.8%	2.59µM*	-3.7%	-13.3%
COc1ccc(-c2nc3ccc(N4CCCC4)cc3c(=O)[nH]2)cc1OC	11.2µM*	u	-9.6%	u	23.1µM*	-42.7%
O=C(N/N=C/c1ccc(-c2cccc([N+](=O)[O-])c2)o1)c1ccccc1O	u	i	2.24µM*	i	u	3.16µM*
CN(C)/C=N/c1nc2ccc3c(c2s1)CCCC3	-5.6%	i	-4.9%	u	1.9%	10µM*
O=C(CNS(=O)(=O)c1ccc(Br)s1)N1CCN(c2ncccn2)CC1	-3.5%	i	x	20.6µM*	-4.2%	-26.6%[0.365 µM]
CCCCOc1ccc(-c2n[nH]c(=S)n2Cc2ccccc2)cc1	3.0%	i	u	i	u	1.58µM*
Cc1cc[n+](CC(=O)c2ccccc2)c2ccccc12	-1.2%	i	-5.8%	i	1.7%	28.6%
O=C1OC2C(O)COC23OC(O)CCC13O (stereo not drawn)	x	i	x	i	x	x
COc1ccc(-n2c(=O)c3c4c(sc3n3c(=S)[nH]nc23)CCCC4)cc1	-3.2%	i	12.6µM*	i	8.9%	7.94µM*
Cc1ccsc1/C=C1\CCC(C2CCCC2)C1=O (stereo not drawn)	-5.8%	i	-19.4%	i	12.7%	u
Cc1cc(N2CCN(C/C=C/c3ccccc3)CC2)n2ncnc2n1	-11.4%	i	u	9.2µM*	-6.9%	u
CCOC(=O)C1CCN(S(=O)(=O)c2cccc(-c3cn4cccnc4n3)c2)CC1	-6.0%	i	u	i	-10.1%	42.6%

Source: PubChem
